Where “and” joins values, the source holds several entries; their conditions need not be identical. Identical values can stand only once. About 20 (2%) of roughly 1,300 compounds were called active. The list is a sample of the results. Unmarked numbers belong to inactive results.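 Rule for the calls: active = inhibition above 50%, about 3 SD of the inhibition seen with non-fluorescent compounds; inactive = the rest.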
Test: interference with GST/GSH bead binding – biochemical, cherry pick 1, flow cytometry, artefact control for arrestin-AP2 inhibitor project, confirmation (AID 588338);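 note: fluorescein maleimide labelled GST captured on 4 micron glutathione beads; higher means more loss of bead fluorescence from quenching or blocked binding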
Details: GST-fluorescein binding to GSH beads, fluorescence, counter-screen; at 10 µM; active compounds read high

Compound	inhibition
O=C(c1ccc(S(=O)(=O)NCc2ccco2)cc1)N1CCN(c2ccccc2)CC1	8.86%
CC(CN1CCCCC1)OC(=O)c1ccccc1Cl (centres undefined)	0.92%
COc1cccc(-n2c(SCC(=O)c3c[nH]c4ccccc34)nc3ccccc3c2=O)c1	57.9% (active)
CC(NC(=O)c1cc2cc(Cl)ccc2oc1=N)c1ccccc1 (centres undefined)	-2.36%
NC(=O)C1CCN(C(=O)CC2C(=O)NCCN2Cc2cccc(Oc3ccccc3)c2)CC1 (centres undefined)	-3.68%
Cc1ccc(CNC(=O)C2CC(=O)N(C3CCCCCCC3)C2)cc1 (centres undefined)	-4.09%
Cc1ccc(OCCCC(=O)Nc2ccc3c(c2)OCCO3)cc1	-3.79%
Cn1c(=O)c([N+](=O)[O-])c(Oc2ccccc2)c2ccccc21	-0.63%
Cc1ccc(C)c(NC(=S)NNC(=S)Nc2ccc(C(C)C)cc2)c1	0.62%
Cc1ccc(OCCCCc2c(C)n[nH]c2C)cc1	-8.59%
O=C(C1CCCO1)N1CCN(S(=O)(=O)c2ccc(Br)cc2)CC1 (centres undefined)	-16.4%
CC(NCCc1ccc(S(N)(=O)=O)cc1)C(=O)NCc1ccccc1 (centres undefined)	1.19%
CN1C(=O)/C(=C/c2ccco2)SC1=Nc1cccc(C(=O)O)c1	0.38%
COc1cc2c(cc1NC(=O)COC(=O)/C=C/c1ccccc1)oc1ccccc12	-10.3%
Brc1ccccc1C1Nc2cccc3cccc(c23)N1	1.35%
Cc1cc(C(=O)OCC(=O)c2c(N)n(C)c(=O)n(C)c2=O)c(C)o1	-2.19% and 1.72%
COCCNC(=O)Nc1ccc2nc(-c3ccco3)c(-c3ccco3)nc2c1	22.4%
Cc1cc(C(=O)Nc2ccc(C)c(S(=O)(=O)N3CCOCC3)c2)c2ccccc2n1	3.01%
NS(=O)(=O)c1ccc2nc(NC(=O)C3=COCCO3)sc2c1	-9.07%
Cc1cccc(C)c1NC(=O)C(Cl)C(=O)c1ccccc1 (centres undefined)	-5.59%
Cc1ccc(S(=O)(=O)N2CCN(C(=O)c3ccccc3-c3nc4ccccc4s3)CC2)c(C)c1	-4.41%
O=C(NCC1(N2CCCCC2)CCCCC1)c1cccc(S(=O)(=O)Nc2ccccc2Cl)c1	-0.81%
Cc1ccc(S(=O)(=O)/N=C(/Nc2ccccn2)c2ccc(Cl)cc2)cc1	-4.23%
CC(C)c1nnc(NC(=O)CCC(=O)N2CCN(c3cccc(Cl)c3)CC2)s1	-10.6%
Cc1ccc(CN2C(=O)CCC2C(=O)NCCCN2CCCCC2C)cc1 (centres undefined)	-11.5%
CC(Oc1ccccc1)C(=O)NN1Cc2ccccc2C1=N (centres undefined)	-4.56%
CN(C(=O)COC(=O)c1cc(=O)[nH]c2ccccc12)C1CCCCC1	-4.98%

Compound	inhibition
C/C(=N\Nc1ccc([N+](=O)[O-])cc1)c1ccc(-n2nncc2C(C)(C)C)cc1	2.54%
COc1ccc(/C=C2\SC(=S)N(CCC(=O)Nc3ccccn3)C2=O)cc1OC	-0.03%
Cc1ccc(Nc2ccc(C(N)=O)cc2[N+](=O)[O-])cc1	-6.5%
CC(=O)NCCNC(=O)c1cc(-c2cccc3ccccc23)nc2ccccc12	8.05%
Cn1c(=O)c2c(nc(N/N=C/c3cccs3)n2Cc2ccc(Br)cc2)n(C)c1=O	0.63%
Cc1ccc(S(=O)(=O)N2CCCCC2)cc1NC(=O)c1cccnc1	-0.2%
CCn1c(=O)n(CC)c2cc(N3CCCC3)c(NC(=O)c3ccccc3Br)cc21	-4.23%
CCOC(=O)N1CCN(C(=O)CNC(=O)Cc2ccc(Cl)cc2)CC1	-12.7%
CCC(C(=O)OC)n1cnc2c(oc3ccccc32)c1=O (centres undefined)	-1.51%
CCOc1ccc(-c2nnc(-c3ccco3)o2)cc1	-7.89%
Cc1cc(C)cc(Oc2nc3c(C)cccn3c(=O)c2/C=C(\C#N)C(=O)NC2CCS(=O)(=O)C2)c1 (centres undefined)	-0.21%
CC(C)(C)c1ccc(C(=O)NCCn2c(N)c(C#N)c3nc4ccccc4nc32)cc1	1.49%
Cc1cccc(NC(=S)NC(=O)c2ccc(Br)o2)c1	-2.99%
Cc1ccc(Cl)cc1-c1ccc(/C=N/n2cnnc2)o1	-2.14%
CCOc1ccc(C(=O)NC2CCN(CC(=O)NCc3cccs3)CC2)cc1	-10.1%
COc1ccc(CCNc2ncnc3c2nnn3Cc2ccccc2)cc1	4.82%
CCCc1ccc(-c2csc(NC(=O)Cc3cccs3)n2)cc1	-4.6%
O=C(NCc1ccco1)c1ccc(CS(=O)(=O)Cc2ccc(F)cc2)o1	-8.88%
CN(C)c1ccc(NC(=O)c2ccncc2)c2ccccc12	-4.94%
CC(C)C[C@H](NC(=O)N1CCn2c1nc1ccccc12)C(=O)NC1CC1	-5.48%
COc1cc2c(cc1OC)CN(C(=O)c1cc(=O)c3ccccc3o1)CC2	-0.62%
O=c1[nH]c2ccccc2n2c(-c3ccccc3)nnc12	36.4%
Cc1ccc(C2(C)NC(=O)N(CC(=O)Nc3ccccc3C(=O)N3CCCCC3)C2=O)cc1 (centres undefined)	-3.63%
COC(=O)c1cc(NC(=O)c2nn(C)c(=O)c3ccccc23)cc(C(=O)OC)c1	-0.11%
Cc1cccc(Nc2ccccc2C(=O)NCc2ccco2)c1C	-4.39%
CCC(=O)Nc1nc2ccccc2n1Cc1ccccc1C	6.47%
COC(=O)C1CC2=C(CC(C)(C)CC2=O)N(c2ccccc2)C1=O (centres undefined)	-0.09%

— PubChem BioAssay AID588338 (NMMLSC, 2011)
